High-throughput results deposited in PubChem BioAssay by National Center for Advancing Translational Sciences (NCATS).
Shown are actives, neighbours in structure and some others; about 1.2% of the full set was active somewhere.
TRPV1 PAM: human TRPV1 potentiation; TRPV1-expressing cells, Fluo-8 calcium influx, capsaicin EC20 potentiation; potentiation, % at 8.33 µM; 320,000 tested, 0.02% active; in the data active = potentiation above about 80%; inconclusive = between about 30% and that limit
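TRPV1-expressing cells were cultured overnight at 35.5C and loaded with Fluo-8 calcium dye for 40 to 90 min at room temperature. After a 10 s baseline, compound was added and calcium influx was read kinetically for 3 min (ex 480/em 520 nm).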
KCNH2 3.1 block: inhibitors of human KCNH2 3.1 potassium channel isoform; U2OS KCNH2 3.1, thallium flux FluxOr; active compounds read low; activity change, % (tested at about 1.8 µM); 340,000 tested, 0.95% active; AID 720553;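 active = maximum activity change below -70%; inconclusive = maximum activity change from -70% to -50%; inactive = maximum activity change above -50%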;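 note: thallium influx rate constant from kinetic fluorescence after stimulation buffer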
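Virally transduced U2OS (3.1 isoform, 4 h infection in dark at RT) → overnight 37 C → FluxOr + Red40 in HBSS/HEPES, 45 min → stimulation buffer, 2 min kinetic read → rate constant vs DMSO controls.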
TRPV1 ag: activates the human vanilloid receptor TRPV1. TRPV1-expressing cells, Fluo-8 calcium influx, agonist mode. 320,000 tested, 0.19% active. AID 540275. Q8NER1. activation, % at 8.33 µM; in the data active = activation above about 80%; inconclusive = between about 30% and that limit
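TRPV1-expressing cells were cultured overnight at 35.5C and loaded with Fluo-8 calcium dye for 40 to 90 min at room temperature. After a 10 s baseline, compound was added and calcium influx was read kinetically for 3 min (ex 480/em 520 nm).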
hERG WT inh: blocks the wildtype human KCNH2 potassium channel; U2OS, BacMam KCNH2, thallium flux FluxOr; active compounds read low; 340,000 tested, 0.37% active; AID 720551; activity change, % at 1.84 µM;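 active = maximum activity change below -70%; inconclusive = maximum activity change between -70% and -50%; inactive = maximum activity change above -50%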
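U2OS cells were transduced with wild-type KCNH2 virus (2.03 x 10^8 / mL) for 4 h at room temperature, then cultured overnight at 37 C. Thallium flux was read with FluxOr dye. Rate constants were normalized to DMSO controls.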
Each line names hits and unclear results; the compound was inactive in the other large screens.

Nc1nc2ccccc2n1CCOc1ccc(Cl)cc1	KCNH2 3.1 block -84
Cc1cc(C)c2nc(-c3ccccn3)cc(C(=O)NCc3cc(C)n(C)n3)c2c1	TRPV1 ag 87.5
O=C(c1ccc(-c2cccc(Cl)c2)o1)N1CCN(c2ccc([N+](=O)[O-])cc2)CC1	KCNH2 3.1 block -101.2, hERG WT inh inconclusive
CCOC(=O)c1c(NC(=O)Cn2nc(C(F)F)cc2C(F)F)sc(C)c1C	none
OCC1(Cc2ccc(Cl)cc2)CCN(CCCc2ccccc2)CC1	KCNH2 3.1 block -89, hERG WT inh inconclusive
CC(C)CCC1(CCO)C(=O)N=C(N)NC1=O (stereo unspecified)	none (no result: TRPV1 PAM, TRPV1 ag)
CCC(C)n1c(S(=O)(=O)O)nc2ccccc21 (stereo unspecified)	hERG WT inh -184
Nc1nc2c(nnn2Cc2ccc(Cl)c(Cl)c2)c(=O)[nH]1	none (no result: TRPV1 PAM, TRPV1 ag)
O=C(Nc1ccccc1NC(=O)c1ccccc1F)c1ccccc1F	hERG WT inh -89
C/C(=N/NC(=O)c1ccncc1)c1ccc(NC(=O)c2ccccc2)cc1	TRPV1 ag inconclusive
C/C=C\C(=O)Nc1cccc(C2=NOC3(C2)C[C@@H](C(N)=O)N(C(=O)CCCCC)C3)c1 (stereo partly specified)	TRPV1 PAM inconclusive, hERG WT inh -85
O=C(Cc1ccccc1)NNC(=O)c1ccccc1C(=O)O	none
CN1C(C(=O)NCCc2cccs2)CC2Cn3c(nc4cc(Cl)c(Cl)cc43)C21 (stereo unspecified)	none
CC(=O)c1cc(CN2CCC(N3CCC(C(=O)NC(C)C)CC3)CC2)cs1	none
CCCOc1ccc(C2NC(=S)NC(C)=C2C(=O)c2ccccc2)cc1OC (stereo unspecified)	KCNH2 3.1 block -111.8
COc1ccccc1/C=C/CN1CCCC(CO)(Cc2cccc(Cl)c2)C1 (stereo unspecified)	none
CCOC(=O)N1CCC(N2Cc3cccc(C(=O)Nc4ccc(CC)cc4)c3C2=O)CC1	KCNH2 3.1 block -112
NC(=O)c1ncn([C@@H]2O[C@H](CNCc3ccc(-c4cc(C(F)(F)F)ccc4Cl)o3)[C@@H](O)[C@H]2O)n1	none (no result: TRPV1 PAM, TRPV1 ag)
COc1cc(S(=O)(=O)Nc2cccc3cn[nH]c23)c(OC)cc1Cl	none
CCOC(=O)c1c(NC(=O)C[n+]2ccc(N(C)C)cc2)sc(C)c1C	none
Cc1nn(CC(=O)NCCCN2CCN(Cc3ccccc3)CC2)c(=O)c2cc(-c3ccccc3)nn12	none
CCN(Cc1ccccc1)C(=O)C(C)OC(=O)c1cc(S(=O)(=O)Nc2c(C)n(C)n(-c3ccccc3)c2=O)ccc1C (stereo unspecified)	none (no result: hERG WT inh)
O=C(N/N=C/c1cc(Br)ccc1O)C(=O)Nc1ccccc1OC(F)(F)C(F)F	hERG WT inh -263
Cc1cccc(OCC(=O)Nc2ccc3c(c2)nc(CN2CCCCC2)n3C)c1	none
O=C(Nc1cccc(NC(=O)c2cccc([N+](=O)[O-])c2)n1)c1cccc([N+](=O)[O-])c1	KCNH2 3.1 block -84
COc1ccc2c(C)cc(SCC(=O)Nc3cccnc3Cl)nc2c1	none
c1ccc(Nc2ncnc3sc4c(c23)CCC4)cc1	TRPV1 ag inconclusive
CN(C)C1=NCCN1CCCC1CCCCC1	TRPV1 PAM inconclusive
O=C1C(=C(I)I)c2ccccc2-c2ccccc21	none (no result: TRPV1 PAM, TRPV1 ag)
O=C(NCCc1ccccc1C(F)(F)F)C1CCC(=O)N(C2CC2)C1 (stereo unspecified)	none
Cc1cccc(OCC(=O)Nc2ccc3oc(=O)ccc3c2)c1C	TRPV1 ag inconclusive
O=C(N/N=C1\CCCc2ccccc21)C(O)c1ccccc1 (stereo unspecified)	none
COc1ccc(C(CCNCc2ccc(N(C)C)cc2)c2ccccc2)cc1 (stereo unspecified)	KCNH2 3.1 block -85.0
O=S(=O)(c1ccc(F)cc1)N1CCN(CC(O)COc2ccccc2F)CC1 (stereo unspecified)	none
COCCn1c(SCC(=O)Nc2sc(C)c(C)c2C#N)nnc1C(C)C	KCNH2 3.1 block -195
CCOC(=O)c1c(N)nn(C(C)=O)c1-c1ccccc1	KCNH2 3.1 block -73
Cc1c(NC(=S)NC(=O)c2cccc3ccccc23)cccc1C(=O)O	none
O=C(CSc1ccc(Cl)cc1)Nc1ccccc1N1CCN(C(=O)c2ccc(Cl)cc2)CC1	none
O=C(c1ccccc1)N1CCc2[nH]nc(-c3ccccc3)c2C1	KCNH2 3.1 block -94
Cc1ccc(-c2cc(C(=O)Nc3cc(C)ccc3C)[nH]n2)c(O)c1	TRPV1 PAM inconclusive
NC(=O)c1ccc(NC(=O)CSc2nnc(C3CCCCC3)n2N)cc1	KCNH2 3.1 block -138
CSc1ccc(/C=C/C(=O)Nc2ccccc2)cc1	TRPV1 ag 90
COc1ccccc1C(=O)NC(=O)COC(=O)c1nc(Cl)ccc1Cl	none
COc1ccc(NC(=O)CN2C(=O)NC(C)(c3ccc4c(c3)OCO4)C2=O)cc1S(N)(=O)=O (stereo unspecified)	none (no result: TRPV1 PAM, TRPV1 ag)
Cc1ccc(/C=N/NC(=O)c2ccc3nc[nH]c3c2)o1	none
CCN1CCCC1CNc1ncnc2c1[nH]c1ccc(Cl)cc12 (stereo unspecified)	KCNH2 3.1 block -110, hERG WT inh -112
Cc1cccc(Cn2c(O)c(N=NC(=S)Nc3ccccc3F)c3ccccc32)c1	KCNH2 3.1 block -91 (no result: hERG WT inh)
OCC[C@@H]1C[C@H](O)[C@@H](O)[C@@]2(OCc3ccccc32)O1	KCNH2 3.1 block -136
CCOC(=O)N1CCN(C(=O)CNS(=O)(=O)c2cccs2)CC1	none
O=P(c1ccccc1)(c1ccccc1)c1ccccc1C(Br)Br	none (no result: TRPV1 PAM, TRPV1 ag)
CCCN1CCC(=O)N([C@H](CSc2ccc(C)cc2)c2ccccc2)CC1	none (no result: KCNH2 3.1 block, hERG WT inh)
CCN(CC(=O)Nc1c(F)cccc1F)C(=O)c1cccc(S(=O)(=O)NCc2ccccc2)c1	hERG WT inh -219.3
CC(C)(C)c1ccc2c(c1)OC(C(=O)N/N=C\c1ccncc1)CO2 (stereo unspecified)	TRPV1 ag 109
CCc1nc(N2CCN(C(=O)CCCl)CC2)c2c3c(sc2n1)CCCC3	none (no result: TRPV1 PAM, TRPV1 ag)
COc1ccc(NC(=O)COc2ccc(/C=N/NC(=O)c3cccnc3)cc2OC)cc1	none
COc1cccc(OC)c1OCCN1CCN(C(c2ccccc2)c2ccccc2)CC1	KCNH2 3.1 block -103, hERG WT inh inconclusive
c1coc(-c2nc3cc4ccccc4cc3nc2-c2ccco2)c1	none (no result: KCNH2 3.1 block, hERG WT inh)
COc1ccc(N2CCN(C(=O)c3ccc(COc4ccc([N+](=O)[O-])cc4)o3)CC2)cc1	none
CNC(=S)NN=C(C)CCCC(C)=NNC(=S)NC	none (no result: TRPV1 PAM, TRPV1 ag)
FC(F)(F)c1ccc(-c2noc(CN3CCCN(C4CCCCC4)CC3)n2)cc1	KCNH2 3.1 block -93.5
CCOc1ccc2[nH]c(=O)c(CN(CCO)C(=O)c3ccc(Br)cc3)cc2c1	KCNH2 3.1 block -139.6
O=C(NC1CCCCC1)C(c1cccnc1)N(C(=O)c1csnn1)c1ccccc1 (stereo unspecified)	none
COc1cc(/C=N\NC(=O)C2COc3ccccc3O2)cc(OC)c1O (stereo unspecified)	TRPV1 ag 88
